# Compound activity as filed in PubChem BioAssay.
# PLCg1 inh: PLC-gamma1 enzyme inhibitors, primary screen, biochemical, fluorescence, purified enzyme. AID 720700, 2013. 1-phosphatidylinositol 4,5-bisphosphate phosphodiesterase gamma-1 (Homo sapiens), P19174. fluorogenic substrate. actives 0.84% (n = 370,000). inhibition, % at 12.2 µM; in the data active = inhibition above about 9.5%
# Rce1 inh: yeast Rce1p protease inhibitors, primary screen, biochemical, fluorescence, cell-free homogeneous; CAAX prenyl protease 2 (Saccharomyces cerevisiae (strain ATCC 204508 / S288c)), Q03530; yeast membranes, quenched prenylated peptide cleavage fluorescence; calls only; actives 0.27% (n = 290,000);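 active = fall in fluorescence gain of 50% or more versus controls, with final raw signal at or below 3038400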;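 also: plate controls were neutral control wells for no effect and wells lacking membranes for full effect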
# ADAM17 inh: ADAM17 inhibitors, primary screen, biochemical, QFRET; Disintegrin and metalloproteinase domain-containing protein 17 (Homo sapiens), P78536; recombinant ADAM17, EDANS/DABCYL FRET peptide cleavage; inhibition, % at 6.95 µM; actives 0.83% (n = 370,000);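 active = inhibition above the mean of compounds lying between control limits plus 3 SD, set per campaign, cut at about 8.5% in these data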;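 also: 0% = DMSO-only wells as the low control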
# ADAM10 inh: human ADAM10 inhibitors, primary screen, biochemical, QFRET, HTS | Disintegrin and metalloproteinase domain-containing protein 10 (Homo sapiens), O14672 | recombinant ADAM10, EDANS/DABCYL FRET peptide cleavage, 3 h | inhibition, % at 7 µM | actives 0.62% (n = 370,000);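 active = inhibition above a per-campaign cutoff equal to the mean of compounds falling between control-based bounds plus 3 SD, cut at about 20% in these data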;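 also: 0% = DMSO wells while the 100% control is not disclosed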
# Target sequence (O14672 214-748 limits assumed): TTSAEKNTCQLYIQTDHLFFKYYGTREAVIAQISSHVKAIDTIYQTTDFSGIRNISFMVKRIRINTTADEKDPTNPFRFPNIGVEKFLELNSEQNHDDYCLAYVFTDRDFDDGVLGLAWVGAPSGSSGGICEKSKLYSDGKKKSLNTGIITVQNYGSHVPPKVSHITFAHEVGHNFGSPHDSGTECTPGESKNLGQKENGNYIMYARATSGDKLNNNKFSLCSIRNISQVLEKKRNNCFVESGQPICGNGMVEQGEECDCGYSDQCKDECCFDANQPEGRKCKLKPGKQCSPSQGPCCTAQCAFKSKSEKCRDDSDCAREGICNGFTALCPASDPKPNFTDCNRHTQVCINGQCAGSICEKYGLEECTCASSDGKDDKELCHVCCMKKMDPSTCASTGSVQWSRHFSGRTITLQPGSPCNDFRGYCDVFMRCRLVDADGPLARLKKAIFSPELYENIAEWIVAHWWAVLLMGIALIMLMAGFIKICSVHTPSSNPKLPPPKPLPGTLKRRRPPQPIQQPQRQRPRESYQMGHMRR
# PLC-beta3 inh: human PLC-beta3 inhibitors, primary screen, biochemical, fluorescence; 1-phosphatidylinositol 4,5-bisphosphate phosphodiesterase beta-3 (Homo sapiens), Q01970; Purified PLC-beta3, fluorogenic substrate; inhibition, % at 12.2 µM; actives 0.18% (n = 370,000); in the data active = inhibition above about 11%;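 also: 0% = median of compound wells on plate and 100% = full blocker control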
# ADAM10 confirm: human ADAM10 inhibitors, confirmation, biochemical, QFRET, triplicate. shares compounds with ADAM10 inh. ADAM10 QFRET peptide cleavage, EDANS fluorescence. inhibition, % at 6.95 µM. actives 1% (n = 2,100). AID 743208, 2013;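 active = inhibition above about 20% chosen separately for each screening run, limit read from the data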;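 also: 0% = DMSO wells and 100% = marimastat wells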
# ADAM17 ctr: ADAM17 inhibitors, counter-screen for ADAM10 exosite inhibitor project, biochemical, QFRET, high throughput. ADAM17 QFRET peptide cleavage, EDANS fluorescence. actives 0.5% (n = 2,100). shares compounds with ADAM10 inh. AID 743214, 2013. inhibition, % at 6.95 µM;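 active = mean triplicate inhibition above the solvent-only control wells' mean plus 3 SD, cut at about 12% in these data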;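 also: 0% = DMSO wells and 100% = marimastat wells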
# Starred values were filed as active, the others as inactive; i = inactive; · = no result given; + = active, no number. Only some compounds are listed: those with a hit (about 2.1% of all), similar ones and a draw of the others.
SMILES,PLCg1 inh,Rce1 inh,ADAM17 inh,ADAM10 inh,PLC-beta3 inh,others
CCn1nc(-c2ccccc2)nc2c(=O)n(C)c(=O)nc1-2,·,i,·,·,·,
Cc1nc2c(=O)n(C)c(=O)nc-2n(C)n1,59.8*,i,2.5,6.6,6.4,
COC(=O)C1=C(c2ccccc2OCc2ccccc2)C[C@@H]2CC[C@H]1N2C(=O)NCc1ccc(F)cc1,-1.2,·,-0.6,11.8,0.2,
COC(=O)c1ccc(NC(=O)CSc2nc3ccc(N4C(=O)C5C6C=CC(C6)C5C4=O)cc3s2)cc1 (centres undefined),4.8,i,6.8,25.4*,2.6,ADAM10 confirm=4.7;ADAM17 ctr=1.7
O=C1NCN(c2ccccc2)C12CCN(C(CCc1ccccc1)c1nnnn1-c1ccc3c(c1)OCCO3)CC2 (centres undefined),4.6,·,10.5*,24.7*,2.1,ADAM10 confirm=10.0;ADAM17 ctr=3.9
N#Cc1ccc(C(=O)N2Cc3cnnn3-c3ccccc3C2C#N)cc1 (centres undefined),-4.4,·,0.7,2.4,-5.5,
COC(=O)C1=C(c2ccccc2)C[C@@H]2CC[C@H]1N2C(=O)NCc1cccc2ccccc12,0.6,i,-4.6,3.3,-0.1,
COC(=O)C1=C(c2cccc(OCc3ccccc3)c2)C[C@@H]2CC[C@H]1N2C(=O)NCc1ccc([N+](=O)[O-])cc1,-1.2,·,7.2,26.1*,3.9,ADAM10 confirm=8.7;ADAM17 ctr=2.2
COC(=O)C1=C(c2ccc(F)cc2OCc2ccccc2)C[C@@H]2CC[C@H]1N2C(=O)NCc1ccc(F)cc1,-1.9,·,4.1,6.1,1.9,
COc1ccc(C(c2nnnn2Cc2ccccc2)N2CCC(n3c(=O)[nH]c4ccccc43)CC2)cc1 (centres undefined),-0.1,·,-0.6,-0.2,-0.1,
O=C(NCCN1CCC2(CC1)C(=O)NCN2c1ccccc1)c1ccc(Cl)cc1,0.8,·,-2.3,-1.3,1.7,
CCCCCCC(C)(C)c1ccc([C@@H]2C[C@H](O)CC[C@H]2CCCO)c(O)c1,1.5,·,5.5,27.4*,3.2,ADAM10 confirm=4.7;ADAM17 ctr=1.3
N#Cc1c(Cl)nc(Cl)c2c1CCN(Cc1ccccc1)C2,-259.4,+,-288.1,i,-315.2,
CC(=O)OCC(=O)[C@H]1CC[C@H]2[C@@H]3CC[C@H]4C[C@H](O)CC[C@]4(C)[C@H]3C(=O)C[C@]12C,1.4,·,-3.9,-7.0,4.4,
O=C(NCCN1CCC2(CC1)C(=O)NCN2c1ccccc1)c1ccccc1F,0.1,·,-0.3,0.6,2.2,
O=C(N/N=C/c1c(O)n(-c2ccccc2)c(=S)[nH]c1=O)c1ccccc1,-11.3,i,-1.6,-3.2,-23.0,
CCOC(=O)c1c(-c2ccc(OC)cc2)oc2ccc(OC(=O)N(C)C)cc12,-268.8,+,-213.0,i,-302.8,
CC(Cc1ccccc1)NC(=O)Cc1ccc([N+](=O)[O-])cc1 (centres undefined),9.8*,i,7.3,9.6,0.3,
Nc1ccc(Cc2ccc(N)cc2)cc1,-0.7,·,-0.9,-9.6,10.7*,
COC(=O)C1=C(c2ccc(F)cc2OCc2ccccc2)C[C@@H]2CC[C@H]1N2C(=O)NC1Cc2ccccc2C1,4.9,·,10.2*,17.3,0.2,
CCCC/C(C)=C/[C@@H](NP(=O)(c1ccccc1)c1ccccc1)c1ccccc1,1.8,i,8.6,20.2*,1.3,ADAM10 confirm=7.3;ADAM17 ctr=1.7
COc1cccc(CNCCc2cccc(F)c2)c1OC,-2.5,i,-5.0,-8.1,-7.8,
CC(=O)[C@H]1CC[C@H]2[C@@H]3CC[C@H]4C[C@H](O)CC[C@]4(C)[C@H]3C(=O)C[C@]12C,-0.4,+,-3.9,-10.3,-0.7,
CCOc1ccccc1OCC(=O)Nc1ccc(Cl)cc1C(=O)c1ccccc1,3.1,i,5.6,6.3,3.0,
O=C(COC(=O)c1cccc(O)c1)Nc1ccc(Cl)cc1C(=O)c1ccccc1,-0.5,i,8.2,22.9*,-0.2,ADAM10 confirm=6.5;ADAM17 ctr=1.5
SMILES,PLCg1 inh,Rce1 inh,ADAM17 inh,ADAM10 inh,PLC-beta3 inh,others
CC1([N+](=O)[O-])COP(=O)(Nc2cccc(Br)c2)OC1 (centres undefined),0.9,·,2.5,9.8,1.4,
C=CC[N+]1(C)CC[C@]23c4c5ccc(O)c4O[C@H]2C(=O)CC[C@@]3(O)[C@H]1C5 (some centres undefined),2.3,+,-4.2,-5.3,2.6,
Cc1nonc1-c1nc(-c2nonc2N)n[nH]1,-1.3,i,-3.2,-4.6,0.2,
Cc1ccc(Cl)cc1N1CCN(CCN)CC1,16.3*,i,4.0,4.0,3.9,
c1ccc(CN2CCN(Cc3ccc4ccccc4c3)CC2)cc1,4.0,i,-5.2,8.5,-5.8,
CS(=O)(=O)c1ccc(C(=O)N2CCC(C(=O)O)(c3ccccc3)CC2)cc1,0.3,i,-1.2,-2.0,-9.4,
CCN1CCN(c2nc3c(c(=O)[nH]2)CCCC3)CC1,0.7,i,-2.3,-7.3,0.7,
CCN1C(=O)C(=Cc2ccc(N3CCOCC3)o2)C(=O)N(CC)C1=S,3.9,i,-0.9,24.6*,-11.5,ADAM10 confirm=-1.3;ADAM17 ctr=-0.1
COc1ccc(Cn2c(N)c(C(=O)NCc3ccco3)c3nc4ccccc4nc32)cc1OC,-484.9,·,-177.9,-443.6,i,
CN(C)CCNC(=O)c1cccn(Cc2cccc(C(F)(F)F)c2)c1=O,-2.0,+,-20.3,-70.0,-2.6,
O=C(COc1ccc2ccccc2c1)N1CCN(Cc2c[nH]c3ccccc23)CC1,3.3,i,8.7*,2.3,-4.7,
Cc1ccccc1OP(=O)(Oc1ccccc1C)N1CCOCC1,1.7,·,-2.1,1.9,1.2,
COC(=O)C1=C(c2ccccc2OCc2ccccc2)C[C@@H]2CC[C@H]1N2C(=O)NCc1ccc(C(C)(C)C)cc1,1.3,·,4.0,24.7*,1.9,ADAM10 confirm=11.2;ADAM17 ctr=3.0
CC(C)(C)NC(=O)C1CN=C(c2ccccc2)c2cc(Cl)ccc2N1C(=O)C1CCC1 (centres undefined),-4.8,·,-0.7,-3.5,-2.9,
CN1CCN(c2ccc([N+](=O)[O-])c(Sc3nncn3C)c2)CC1,0.1,+,-4.0,-3.4,-0.8,
C=CCN(CC#CCO)Cc1ccc(OC)cc1OC,-3.4,·,-2.2,-1.5,-0.7,
Cc1ccc(C(=O)N[C@@H](C)CN2C3=NC[C@@H](Cc4ccccc4)N3C[C@H]2Cc2ccc(O)cc2)cc1Br,12.9*,i,2.1,1.5,5.5,
